The values below come from PubChem BioAssay (EPA / NIEHS).

Active and inactive are the calls of the source. Rule for the calls: active = hit-call score of the fitted dose curve at least 0.9, where 1 is the maximum; inactive = score below 0.9.

The assay can be described thus: ATG_DR4_LXR_CIS: Attagene CIS-FACTORIAL HepG2 Assay for human Liver X Receptor (LXR), DR4 submotif (AID 2282929). Particulars: HepG2 Attagene DR4 cis-reporter, mRNA transcription; actives raise or lower the signal. Put shortly: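 HepG2, transient MRTU transfection, cis-element (DR4) promoter; 24 h compound exposure; total RNA → oligo(dT) RT → PCR → 6-FAM primer extension → HpaI cut → CE. Gain/loss vs DMSO, bidirectional fit.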
Turning to `Nc1cc(Cl)c(N)c(Cl)c1`, the compound was classed as inactive.
On to `O=C(CC(=O)C(F)(F)C(F)(F)F)C(F)(F)F`, for which the call was inactive.
`FC(F)(F)C(F)(F)CNCC(F)(F)C(F)(F)F`: the outcome was inactive.
As for `CCc1c(Br)c(Br)c(Br)c(Br)c1Br`, the outcome was inactive.
Take `C=C(C)C(=O)OCCC(F)(F)C(F)(F)C(F)(F)C(F)(F)C(F)(C(F)(F)F)C(F)(F)F`: the outcome was inactive.
As for `C=CC(=O)OCC(F)(F)C(F)(F)C(F)(F)C(F)(F)COC(=O)C=C`, the AC50 (in general, the midpoint of the concentration-response curve, whichever way the signal moves) was 31.3 µM (active).
On to `CCc1ccc(C(c2ccc(CC)cc2)C(Cl)Cl)cc1`, for which the half-maximal activity concentration (AC50) is 51 µM (active).
As to `CO[Si](OC)(c1ccccc1)c1ccccc1`, the call was inactive.
In the case of `Cc1cc(C)cc(O)c1`, the result was inactive.
Take `CCCCCCOC(=O)c1ccccc1O`: the outcome was inactive.
In the case of `O=C(O)C(F)(F)C(F)(F)C(F)(F)C(F)(F)C(F)(F)C(F)(F)C(F)(F)C(F)(F)C(F)(F)C(F)(F)C(F)(F)C(F)(F)F`, the outcome was inactive.
The same measure, in the same setting: as for `CCCCCCS`, the entry is “inactive”.
For the compound `CCCCOc1ccc(N)cc1`, the compound was called inactive.
Turning to `c1ccc(-c2ccccc2-c2ccccc2)cc1`, the AC50 was 27.7 µM (active).
`FC(F)(F)C(F)(F)C(F)(F)C(F)(F)C(F)(F)C(F)(F)C(F)(F)C(F)(F)CCS`: the compound was classed as inactive.
Take `CCCCNc1ccccc1`: the outcome was inactive.
On to `OCC(F)(F)C(F)(F)C(F)(F)C(F)(F)C(F)(F)C(F)(F)F`, for which the call was inactive.
Regarding `O=C(O)C(F)(F)C(F)(F)C(F)(F)C(F)(F)F`, the result was inactive.
In the case of `Cc1ccc(S(=O)(=O)OCC(F)(F)C(F)(F)C(F)(F)C(F)(F)C(F)(F)C(F)F)cc1`, the outcome was inactive.
On to `CCCCCCOC(=O)c1ccccc1`, for which the result was inactive.
Still for that read-out and setting: as for `CCN(Cc1cccc(S(=O)(=O)O)c1)c1ccc(C(=C2C=CC(=[N+](CC)Cc3cccc(S(=O)(=O)O)c3)C=C2)c2ccc(O)cc2S(=O)(=O)[O-])cc1`, the entry is “inactive”.
